Experimental data taken from PubChem BioAssay (Tox21).
Results filed as inconclusive are left out. Active and inactive are the calls of the source. Unless noted, calls follow the shape of the dose curve; as a rule, active = well fitted curve in the direction sought with a large enough effect in the repeat runs; inconclusive = weak or mixed curves; inactive = no such curve, though single readings can be large; an effect the other way counts as inactive or inconclusive.

How the values were obtained:
[1] = molecular target: Luciferin 4-monooxygenase (Photinus pyralis) (UniProt P08659); assay: qHTS assay to identify small molecule inhibitors of firefly luciferase (AID 1224835); also: nearly all actives have a fitted effect of over 25% in size
Method in brief: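 Quantitative HTS format; KM concentrations of both substrates. Purified P. pyralis FLuc activity quantified from luminescence images.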

[2] = qHTS assay to identify small molecule agonists of the constitutive androstane receptor (CAR) signaling pathway - cell viability counter screen (AID 1224836); also: nearly all actives have a fitted effect of over 45% in size
Method in brief: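 Using CellTiter-Fluor, viability of HepG2 cells harbouring hCAR and CYP2B6-2.2kb was measured following 23 h incubation with a 15-concentration compound series plus PK11195 (0.75 uM final).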

[3] = qHTS assay to identify small molecule antagonists of the constitutive androstane receptor (CAR) signaling pathway - cell viability counter screen (AID 1224837); also: nearly all actives have a fitted effect of over 45% in size
Method in brief: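 Counter screen run in HepG2-CYP2B6-hCAR cells: 4 hr settle, compound titration (15 concentrations) with 50 nM CITCO, 23 hr at 37 C/5% CO2, CellTiter-Fluor fluorescence.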

[4] = molecular target: Nuclear receptor subfamily 1 group I member 3 (Homo sapiens) (UniProt Q14994); assay: qHTS assay to identify small molecule antagonists of the constitutive androstane receptor (CAR) signaling pathway (AID 1224838);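 also: HepG2 cells stably expressing hCAR with CYP2B6 luciferase reporter stimulated by CITCO; nearly all actives have a fitted effect of over 40% in size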
Method in brief: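 Cell line: HepG2 double-stable for hCAR and CYP2B6-2.2kb reporter. Agonist: CITCO, 50 nM final. Compounds: 15 concentrations, 24 h, 37 C. Detection: ONE-Glo luminescence.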

[5] = molecular target: Nuclear receptor subfamily 1 group I member 3 (Homo sapiens) (UniProt Q14994); assay: qHTS assay to identify small molecule agonists of the constitutive androstane receptor (CAR) signaling pathway (AID 1224839);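 also: HepG2 cells stably carrying human CAR and a CYP2B6 luciferase reporter; nearly all actives have a fitted effect of over 15% in size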
Method in brief: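 Double-stable HepG2 cells (hCAR, CYP2B6-2.2kb) seeded 4 h before compound addition. Exposure 24 h with 0.75 uM PK11195 final. Luciferase detected by ONE-Glo.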

[6] = qHTS assay to identify small molecule antagonists of the estrogen related receptor signaling pathway with the pleiotropic PPARgamma coactivator (PGC) from Tox21 10K library - cell viability counter screen (AID 1224840; active = well fitted cell-killing curve with a large enough effect in the repeat runs, not every such curve was filed as active; also: nearly all actives have a fitted effect of over 40% in size)
Method in brief: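 Following seeding of 2,000 PGC/ERR cells/well and 6 hours' incubation, test compounds were delivered in DMSO. The plates then sat 17.5 hours at 37 C before a fluorogenic live-cell protease reagent (CellTiter-Fluor) was read after 30 min.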

[7] = molecular target: Thyrotropin receptor (Homo sapiens) (UniProt P16473); assay: qHTS assay to identify small molecule agonists of the thyroid stimulating hormone receptor (TSHR) signaling pathway (AID 1224843; calls by dose curve; also: nearly all actives have a fitted effect of over 45% in size)
Method in brief: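 Cell line HEK293 with TSHR; density 800/well. Exposure 30 min RT. Readout HTRF cAMP (cAMP-d2/anti-cAMP-cryptate), 1 h RT before reading.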

[8] = qHTS assay to identify small molecule agonists of the hypoxia (HIF-1) signaling pathway - cell viability counter screen (AID 1224844; calls by dose curve; also: nearly all actives have a fitted effect of over 50% in size)
Method in brief: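 Cells (HRE-bla ME-180, 2,000 per well) sat 5 hrs at 37C, got compound for 17 hrs, were read for CCF4-AM FRET, and were finally lysed with CellTiter-Glo for a 30 min room-temperature luminescence read.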

[9] = qHTS assay to identify small molecule agonists of H2AX (AID 1224845; active = well fitted activation curve with a large enough effect in the signal ratio in the repeat runs, not every such curve was filed as active; the % refers to the signal ratio)
Method in brief: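 Wild-type CHO-K1 cells plated overnight, then exposed 3 hr at 37C to compounds at 15 concentrations (0.76% DMSO). Lysed, then HTRF anti-pH2AX(S139)-cryptate/anti-H2AX-d2 detection after 24 hr at room temperature; emissions 665 and 620 nm.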

[10] = qHTS assay to identify small molecule agonists of the hypoxia (HIF-1) signaling pathway (AID 1224846; active = well fitted activation curve with a large enough effect in the signal ratio in the repeat runs, not every such curve was filed as active; the % refers to the signal ratio)
Method in brief: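 A low-serum medium (0.5% dialyzed FBS) holding 2,000 HRE-bla ME-180 cells per well is preincubated for 5 hrs, dosed with compounds by pintool, and kept a further 17 hrs at 37C, 5% CO2 before CCF4-AM FRET detection of beta-lactamase.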

[11] = qHTS assay to identify small molecule agonists of H2AX - cell viability counter screen (AID 1224847; calls by dose curve; also: top concentration of the series differs between compounds; nearly all actives have a fitted effect of over 30% in size)
Method in brief: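 Quantitative HTS viability measurement: CHO-K1 wild-type cells in serum (10% FBS) medium, short 3 hr drug exposure at 37C with 0.76% DMSO, CellTiter-Glo luminescent detection.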

[12] = qHTS RealTime-Glo MT Cell Viability Assay in HEK293 cells - 32 hour (AID 1224868); also: top concentration of the series differs between compounds; nearly all actives have a fitted effect of over 50% in size
Method in brief: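 Cells + reagent dispensed (600 cells/well, HEK293) → 5 h at 37 C/5% CO2 → 23 nL compound in DMSO pinned → 40 h at 37 C → luminescence read at 0, 8, 16, 24, 32, 40 h.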

[13] = A CellTox Green Cytotoxicity Assay to monitor cytotoxicity in HEK293 cells - 0 hour (AID 1224869); also: nearly all actives have a fitted effect of over 50% in size
Method in brief: (§1)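 Fluorescence intensity, read at 0, 8, 16, 24, 32 and 40 h of compound treatment, reflected dye binding to DNA of dead HEK293 cells; compounds (23 nL, DMSO) were added 5 h after plating cells with reagent.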

[14] = qHTS RealTime-Glo MT Cell Viability Assay in HepG2 cells - 40 hour (AID 1224870); also: nearly all actives have a fitted effect of over 50% in size
Method in brief: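 HepG2 cells mixed with RealTime-Glo MT reagents (NanoLuc plus cell-permeant prosubstrate) were seeded at 600 cells/well, incubated 5 h at 37 C/5% CO2, then pinned with compounds in DMSO; nonlytic luminescence tracked viability during 40 h treatment.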

[15] = A CellTox Green Cytotoxicity Assay to monitor cytotoxicity in HEK293 cells - 40 hour (AID 1224871); also: nearly all actives have a fitted effect of over 45% in size
Method in brief: as §1

[16] = qHTS RealTime-Glo MT Cell Viability Assay in HepG2 cells - 24 hour (AID 1224867); also: nearly all actives have a fitted effect of over 50% in size
Method in brief: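 Real-time, nonlytic viability: 600 HepG2 cells/well mixed with NanoLuc enzyme plus prosubstrate; 5 h settle, compound (DMSO) added by pintool; luminescence monitored over 40 h at 37 C.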

[17] = qHTS assay to identify small molecule antagonists of the estrogen related receptor signaling pathway with the pleiotropic PPARgamma coactivator (PGC) from Tox21 10K library (AID 1224841; call rule not given here)
Method in brief: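 qHTS antagonist format: PGC/ERR cells, 2k/well, compound in DMSO by pin transfer after 6 h attachment, 18 h treatment at 37 C, One-Glo luminescence read at 30 min.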

[18] = qHTS assay to identify small molecule agonists of the estrogen related receptor signaling pathway with the pleiotropic PPARgamma coactivator (PGC) from Tox21 10K library (AID 1224842); also: nearly all actives have a fitted effect of over 15% in size
Method in brief: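 PGC/ERR reporter cells (NTP line) were seeded 2,000 per well, rested 6 h at 37 C/5% CO2, then pin-dosed with compounds in DMSO for 18 h at 37 C; luciferase read by One-Glo luminescence after 30 min at room temperature.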

[19] = qHTS assay to identify small molecule antagonists of the estrogen related receptor (ERR) signaling pathway from Tox21 library (AID 1224848); also: nearly all actives have a fitted effect of over 50% in size
Method in brief: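 Screening used an ERR reporter line supplied by NTP, exposed for 18 h at 37 C to library compounds delivered in DMSO. Signal was luciferase luminescence developed with ONE-Glo at room temperature for 30 min.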

[20] = qHTS assay to identify small molecule agonists of the estrogen related receptor (ERR) signaling pathway from Tox21 library (AID 1224849; calls by dose curve; also: nearly all actives have a fitted effect of over 15% in size); settings: ERR reporter cell line, ONE-Glo luciferase, 18 h; at 92.4 µM (top of the series) unless noted
Method in brief: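 Screening used an NTP-provided ERR luciferase cell line. Compounds in DMSO were added 6 h after seeding and left 18 h at 37 C before a 30 min ONE-Glo step and luminescence reading.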
% is scaled to controls: 0 for no effect and ±100 for the full control effect.

Chain of Nuclear receptor subfamily 1 group I member 3 (Homo sapiens) (Q14994 whole entry, looked up): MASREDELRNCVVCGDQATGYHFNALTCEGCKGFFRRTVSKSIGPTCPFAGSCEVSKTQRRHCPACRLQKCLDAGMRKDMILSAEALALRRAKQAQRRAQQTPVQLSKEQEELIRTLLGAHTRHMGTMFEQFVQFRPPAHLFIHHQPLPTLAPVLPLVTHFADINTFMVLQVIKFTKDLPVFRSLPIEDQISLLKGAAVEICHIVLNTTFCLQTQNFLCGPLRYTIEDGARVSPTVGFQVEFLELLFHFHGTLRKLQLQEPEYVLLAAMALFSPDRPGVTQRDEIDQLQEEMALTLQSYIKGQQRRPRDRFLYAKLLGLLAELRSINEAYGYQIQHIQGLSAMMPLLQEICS
Chain of Luciferin 4-monooxygenase (Photinus pyralis) (P08659 whole entry, looked up): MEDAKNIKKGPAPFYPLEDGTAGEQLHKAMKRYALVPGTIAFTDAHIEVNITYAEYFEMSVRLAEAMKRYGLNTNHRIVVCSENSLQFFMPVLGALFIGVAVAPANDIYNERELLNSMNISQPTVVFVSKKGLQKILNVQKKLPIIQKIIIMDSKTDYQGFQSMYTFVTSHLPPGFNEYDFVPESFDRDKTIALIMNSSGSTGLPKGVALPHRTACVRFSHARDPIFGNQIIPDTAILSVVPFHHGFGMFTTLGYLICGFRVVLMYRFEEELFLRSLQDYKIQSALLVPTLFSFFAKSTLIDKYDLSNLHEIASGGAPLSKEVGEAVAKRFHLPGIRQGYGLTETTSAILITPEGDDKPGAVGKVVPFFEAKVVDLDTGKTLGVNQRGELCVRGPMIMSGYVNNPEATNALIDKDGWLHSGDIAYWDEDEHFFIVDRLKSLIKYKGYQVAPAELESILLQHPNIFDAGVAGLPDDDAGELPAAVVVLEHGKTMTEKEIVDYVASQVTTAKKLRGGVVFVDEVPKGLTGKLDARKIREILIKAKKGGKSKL
Chain of Thyrotropin receptor (Homo sapiens) (P16473 whole entry, looked up): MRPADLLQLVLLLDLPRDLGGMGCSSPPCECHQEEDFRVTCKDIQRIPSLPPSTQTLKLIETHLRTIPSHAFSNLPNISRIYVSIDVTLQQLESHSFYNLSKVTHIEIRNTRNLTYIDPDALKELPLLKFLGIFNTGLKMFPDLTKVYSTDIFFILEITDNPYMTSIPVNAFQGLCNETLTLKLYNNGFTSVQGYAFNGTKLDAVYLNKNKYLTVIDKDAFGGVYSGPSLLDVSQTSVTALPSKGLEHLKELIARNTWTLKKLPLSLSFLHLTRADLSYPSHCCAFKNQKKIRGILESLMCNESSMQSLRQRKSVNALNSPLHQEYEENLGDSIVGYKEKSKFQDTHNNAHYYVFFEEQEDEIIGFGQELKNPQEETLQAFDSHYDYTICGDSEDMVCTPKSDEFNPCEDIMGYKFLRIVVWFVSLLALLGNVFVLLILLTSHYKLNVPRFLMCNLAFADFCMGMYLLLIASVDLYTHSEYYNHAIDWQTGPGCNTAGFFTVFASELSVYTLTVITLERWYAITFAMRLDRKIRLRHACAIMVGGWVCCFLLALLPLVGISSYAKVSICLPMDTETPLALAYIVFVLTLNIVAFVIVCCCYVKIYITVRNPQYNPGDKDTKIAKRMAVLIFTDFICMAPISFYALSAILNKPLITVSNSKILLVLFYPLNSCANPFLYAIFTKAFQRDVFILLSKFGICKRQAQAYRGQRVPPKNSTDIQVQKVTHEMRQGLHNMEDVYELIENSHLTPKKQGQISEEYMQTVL

C/C=C/CO
inactive: Potency [1] | Potency [2] | Potency [3] | Potency [4] | Potency [5] | Potency [6] | Potency [7] | Potency [8] | Potency [9] | outcome [10] | Potency [11] | Potency [12] | Potency [13] | Potency [14] | Potency [15]

NC(=O)C(=O)N/N=C/c1ccc([N+](=O)[O-])o1
inactive: Potency [1] | Potency [2] | Potency [3] | Potency [4] | Potency [5] | Potency [6] | outcome [10] | Potency [16] | Potency [12] | Potency [13] | Potency [14] | Potency [15]

CCCCCCCCCCCCCCCCCO
inactive: activity change, negative = inhibition [1] 3.61% [at 23.6 µM] | viability change, negative = cytotoxic [2] 0.185% [at 19 µM] | activity change, negative = cytotoxicity [3] 8.93% [at 19 µM] | activity, negative = inhibition [4] 9.23% [at 19 µM] | activation [5] 0.0374% [at 19 µM] | activity, negative = inhibition [17] 44.5% [at 19 µM] | activation [18] 4.3% [at 19 µM] | activity change, negative = cytotoxicity [8] 4.42% [at 15.8 µM] | activation (H2AX phosphorylation) [9] -3.22% [at 31.6 µM] | activation [10] -0.342% [at 15.8 µM] | activity, negative = inhibition [19] -9.79% [at 19 µM] | activity change, positive = activation [20] -4.89% [at 19 µM] | activity change, negative = cytotoxicity [16] 0.355% [at 15.8 µM] | activity change, negative = cytotoxic [12] 6.41% [at 15.8 µM] | cytotoxicity [13] -13.6% [at 15.8 µM] | activity change, negative = cytotoxic [14] -3.35% [at 15.8 µM] | cytotoxicity increase [15] -18.9% [at 15.8 µM]

CC(C)=C1CC[C@@H](C)CC1=O
inactive: Potency [1] | Potency [2] | Potency [3] | Potency [4] | Potency [5] | Potency [6] | Potency [7] | Potency [8] | Potency [9] | outcome [10] | Potency [11] | Potency [12] | Potency [15]
